In the library only some 7.3% were active in any assay of this set; here they are far more common.
Rab9 promoter act – activates the Rab9 promoter | Huh7 Rab9 promoter-luciferase reporter, luminescence, 24 h | 320,000 tested, 2.8% active | Potency, µM (highest dose often 9.22 µM), usual class: activators | AID 485297; further: nearly all actives have a fitted effect of over 60% in size
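Cells were plated at 1500 per well in reduced-serum medium with 10% FBS and left 2 h. Compound in DMSO was then added for 24 h at 37 °C. Reporter signal was read by luminescence after 10 min with luciferase detection reagent.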
NPC1 promoter act – activators of NPC1 promoter. Potency, µM (doses to about 9.22 µM), usual class: activators. Huh7 NPC1 promoter luciferase reporter, 24 h. 320,000 tested, 2.4% active; further: nearly all actives have a fitted effect of over 60% in size
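Luminescence read-out of NPC1 promoter-driven luciferase in stably transfected Huh7 cells; compounds delivered in DMSO and left 24 h at 37C, 5% CO2, qHTS titration format.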
Luc counter – counter-screen: inhibitors of Kinase-Glo firefly luciferase | Q27757 | Kinase-Glo luciferase, ATP luminescence, 8 min | Potency, µM (top dose mostly 38.3 µM), most hits filed as inhibitors | 200,000 tested, 0.28% active | AID 1379; further: nearly all actives have a fitted effect of over 60% in size
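Inhibition of Kinase-Glo luciferase light generation was assessed at 10 uM ATP in pH 7.2 imidazole buffer, with luminescence measured after eight minutes at ambient temperature.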
FLuc modulator – counter-screen for miR-21 project: firefly luciferase inhibitors or activators | P08659 | purified FLuc, Km substrates, luminescence inhibition | Potency, µM (titrated, usually from 57.5 µM), hits mostly inhibitors | 360,000 tested, 6.9% active | AID 588342; further: nearly all actives have a fitted effect of over 55% in size
Target sequence (P08659 whole entry, looked up): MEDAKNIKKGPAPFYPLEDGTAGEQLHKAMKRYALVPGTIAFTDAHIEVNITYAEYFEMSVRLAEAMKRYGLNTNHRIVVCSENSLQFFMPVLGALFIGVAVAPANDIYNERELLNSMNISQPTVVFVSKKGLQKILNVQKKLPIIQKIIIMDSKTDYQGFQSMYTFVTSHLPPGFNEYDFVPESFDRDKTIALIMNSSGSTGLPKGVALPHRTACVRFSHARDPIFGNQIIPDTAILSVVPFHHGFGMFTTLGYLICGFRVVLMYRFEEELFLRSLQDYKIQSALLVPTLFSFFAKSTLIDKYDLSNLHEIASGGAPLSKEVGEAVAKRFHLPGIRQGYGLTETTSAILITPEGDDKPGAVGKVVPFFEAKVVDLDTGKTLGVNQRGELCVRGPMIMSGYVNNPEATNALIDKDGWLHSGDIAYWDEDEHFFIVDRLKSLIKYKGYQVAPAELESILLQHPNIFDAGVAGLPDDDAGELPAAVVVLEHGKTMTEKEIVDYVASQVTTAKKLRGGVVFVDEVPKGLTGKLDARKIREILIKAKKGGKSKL
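Purified P. pyralis luciferase, 10 nM final, with Km-level 10 uM D-luciferin and 10 uM ATP in 50 mM Tris acetate pH 7.5, 10 mM Mg acetate, 0.01% Tween-20, 0.05% BSA; 6-point qHTS titration about 60 µM downward; luminescence read.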
ELG1 genotoxic – induces genotoxicity in HEK293T cells with luciferase-tagged ELG1; 330,000 tested, 1.3% active; Potency, µM (series often up to 46 µM), actives largely listed as activators; HEK293T ELG1-luciferase reporter, luminescence, 16 h; AID 504466; further: nearly all actives have a fitted effect of over 60% in size
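Step 1: seed 2,000 HEK293T ELG1-luciferase cells per well. Step 2: add compound or DMSO, incubate 16 hr at 37 °C. Step 3: ONE-Glo, 30 min at room temperature, read luminescence.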
SMN2 splice up – SMN2 splice variant enhancement. HEK293 SMN2-luciferase splicing reporter, luminescence, 30-36 h. 210,000 tested, 2.8% active. Potency, µM (highest dose often 46.1 µM), most hits filed as activators. AID 1458; further: nearly all actives have a fitted effect of over 55% in size
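qHTS luciferase splicing reporter: luminescence rises when SMN2 exon 7 is included in transfected HEK293 cells. Compound exposure lasted 30-36 h at 37C, with 4.5 mM final sodium butyrate as control, followed by a ONE-Glo read.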
Hits are given with their value; – = inactive; ? = inconclusive; · = not tested or not shown. The call rests on the fitted dose curve; in most records, active means well fitted curve in the direction sought with a large enough effect; inconclusive means small, poorly fitted or top-dose-only effect, or another doubt; inactive means no such curve, though single readings can be large; an effect the other way counts as inactive or inconclusive.

SMILES | Rab9 promoter act | NPC1 promoter act | Luc counter | FLuc modulator | ELG1 genotoxic | SMN2 splice up
C(#CC1CCCCC1)c1ccc2c(c1)COc1c3ccccc3nn1-2 | ? | ? | · | 4.8µM | – | ·
CCOC(=O)Nc1ccc2nc(N3CCCCCC3)sc2c1 | ? | ? | · | 7.57µM | 10.3µM | ·
NC(=O)c1cnn(-c2cc(Oc3ccccc3)ncn2)c1N | 2.5µM | 3.2µM | – | ? | ? | ·
Cc1ccnc(N(C(=O)c2cccs2)C(=O)c2cccs2)c1 | 3.5µM | 2.5µM | ? | 19µM | 2.1µM | 13µM
COC(=O)c1c(NC(=O)c2ccc(C)cc2)csc1C | – | – | · | 10.7µM | – | ·
Cc1c(C)c2cc3c(c(C)c2oc1=O)OCN(CCc1ccccc1)C3 | · | · | · | – | · | –
CCOC(=O)C1CCN(c2ncnc3c2nc2n3CCCCC2)CC1 | · | · | · | – | · | ·
Cc1cccc(NC(=O)/C(C#N)=C\c2ccc(C(=O)O)cc2)c1 | – | – | – | ? | – | –
COc1ccc(-c2ccc(CNCc3ccccn3)o2)cc1Cl | – | – | · | ? | – | ·
CCOc1ccccc1OCCCCOc1ccccc1F | – | – | – | – | – | –
CCOC(=O)C1=C(COC(=O)/C=C/c2ccccc2F)NC(=O)NC1C (configuration not stated) | – | – | · | – | – | ·
COc1ccc(/C=C/C(=O)c2ccc(OC)cc2OC)c(OC)c1 | – | – | · | 19µM | – | ·
Cc1ccc(N2C(=O)Cc3ccccc3C2=O)cc1 | – | – | · | – | – | ·
COc1ccc(/C=C2\SC(=S)N(CCCC(=O)Nc3ccc(O)cc3)C2=O)cc1 | – | – | · | ? | – | ·
Cc1cc2nc(/C=C/c3nc4cc(C)c(C)cc4[nH]3)[nH]c2cc1C | – | – | · | ? | – | ·
Fc1ccc(C(c2ccc(F)cc2)N2CCN(C/C=C\c3ccccc3)CC2)cc1 | · | · | – | · | · | –
O=C1CCCC=C1[C@@H](O)CCOC(c1ccccc1)(c1ccccc1)c1ccccc1 | · | · | – | · | · | –
Cn1cccc1/C=N/n1c(-c2ccc(C(C)(C)C)cc2)n[nH]c1=S | – | – | – | 21µM | – | –
COc1ccc(/C=N/NC(=O)CCn2c3ccccc3c3ccccc32)cc1O | – | – | – | 11µM | – | –
C/C(=N\NC(=O)c1cc(Br)ccc1O)c1cccs1 | 3.5µM | 2µM | – | 11µM | ? | 18µM
O=C(/C=C/c1ccc2c(c1)OCO2)Nc1nncs1 | 2µM | 2.2µM | · | 2.1µM | ? | ·
COc1ccc(/C=C2\Oc3cc(OC(=O)N4CCOCC4)ccc3C2=O)cc1 | – | – | · | 6.7µM | – | ·
COc1ccc(C2=NCN(c3ccc(C)cc3)C(=S)N2)cc1 | 2.8µM | ? | – | 12µM | 16µM | ?
Cc1ccccc1CNCc1c(C(=O)O)c(C)n(Cc2ccc(F)cc2Cl)c1C | · | · | · | – | · | –
COc1ccc(C(=O)OCC(=O)Nc2ncc([N+](=O)[O-])s2)cc1OC | – | – | · | – | – | ·
SMILES | Rab9 promoter act | NPC1 promoter act | Luc counter | FLuc modulator | ELG1 genotoxic | SMN2 splice up
CN(C(=O)c1ccco1)c1nnc(C23CC4CC(CC(C4)C2)C3)s1 | ? | ? | – | 9.5µM | ? | 16µM
O=C(Nc1ccc2c(c1)ncn2-c1ccccc1)c1ccco1 | ? | ? | – | 8.5µM | ? | 13µM
CCCCN(C(=O)CSc1nnnn1C)c1c(N)n(Cc2ccccc2)c(=O)[nH]c1=O | – | – | · | – | – | ·
CCCn1c(-c2ccc(F)cc2)nc2c(N3CCN(CCC(=O)OCC)CC3)nc(C)nc21 | · | · | – | · | · | –
C/C(=N\NC(=O)c1ccccc1F)c1cccc(NC(=O)c2ccc(C)cc2)c1 | ? | ? | · | 2.4µM | ? | ·
N#Cc1cnn2c(N)c(-c3ccc(Cl)cc3)cnc12 | – | – | – | – | – | –
Fc1cccc(-c2cc3nc4c(c(NCc5ccco5)n3n2)CCCC4)c1 | ? | ? | – | 7.57µM | – | 11.2µM
CCOc1ccc(C(=O)NCc2ccccn2)cc1 | – | – | – | ? | ? | –

Screening data from PubChem BioAssay.
